From PubChem BioAssay AID933 (National Center for Advancing Translational Sciences (NCATS), 2009)
Results filed as inconclusive are left out. Active and inactive are the calls of the source. The call rests on the fitted dose curve; in most records, active means well fitted activation curve with a large enough effect in the signal ratio, with a control signal flat; inconclusive means small, poorly fitted or top-dose-only effect, or a change in a side signal; inactive means flat fitted curve, though single readings scatter; the % refers to the signal ratio.

The compounds below were run against Thyrotropin receptor (Homo sapiens) (UniProt P16473) (assay: Secondary Concentration-Response Assay for Agonists of the Thyroid Stimulating Hormone Receptor: HTRF Activity Detection). Conditions: HEK293-TSHR cells, cAMP HTRF ratio, 30 min; series mostly up to 91.7 µM; activation: at the top concentration.
Description: NIH Chemical Genomics Center [NCGC]
NIH Molecular Libraries Screening Centers Network [MLSCN]
PI Name: Dr. Marvin Gershengorn, NIH
Confirmation of Thyroid Stimulating Hormone Receptor Agonists
TSH is an alpha/beta heterodimeric glycoprotein hormone secreted from the anterior pituitary gland which belongs to the glycoprotein hormone family. The actions of TSH are mediated by a seven-transmembrane receptor, which upon TSH binding couples preferentially to the G-alpha (s) protein (Gs), resulting in activation of adenylate cyclase and increase in cyclic adenosine 3', 5' monophosphate (cAMP). The TSH receptor (THSR) is mainly expressed in thyroid follicular cells and regulates their growth and function. Recombinant TSH is used to activate TSHR in patients with thyroid cancer receiving thyroid hormone suppression therapy and to screen for residual tumor after surgery, but it is expensive and must be administered intramuscularly. An orally active small molecule TSHR agonist would serve as an invaluable research tool for studying TSHR pharmacology and physiology, and would have multiple advantages in therapeutic settings. However, no selective small molecule agonist of the TSH receptor exists, and no small molecule screen for TSHR agonists has ever been reported.
A confirmatory assay of putative TSHR agonists was conducted on a different TSHR transfected HEK 293 cell line, using an orthogonal detection technology to measure cAMP stimulation: antibody-based Homogeneous Time Resolved Fluorescence (HTRF).
NCGC Assay Protocol Summary:
Homogeneous Time Resolved Fluorescence (HTRF) cAMP Assay. HEK 293 cells stably transfected with a vector containing the TSHR and maintained under hygromycin selection were obtained from the laboratory of Dr. Marvin Gershengorn. Compounds were assayed using a HTRF cAMP detection kit (Cisbio) on the TSHR transfected cell line. Briefly, 750 cells were plated in 2.5 ul/well of complete media (DMEM containing 10 % FCS, and 100 uM RO 20-1724) in 1536 well solid bottom white plates and 23 nl/well compound in DMSO solution or controls was added. Following 30 minute incubation at room temperature, 2.5 ul/well of labeled d2 cAMP and 2.5 ul/well of anti-cAMP antibody (both diluted 1:20 in lysis buffer) were added to each well using a flying reagent dispenser (Aurora Discovery, San Diego) . Plates were measured using the Envision plate reader (PerkinElmer, Boston, MA) with excitation at 330 nm and emissions of 615 nm and 660 nm.
Keywords: Thyroid-stimulating hormone TSH, TSHR, TSHR agonist, quantitative high throughput screening, qHTS, HTS, probe identification, CNG, cAMP, cyclic nucleotide gated ion channel PubChem
Potency means the concentration at half of the fitted maximal effect.
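Wherever activation is given: HEK 293 cells stably expressing human TSHR with RO 20-1724 phosphodiesterase inhibitor; % of control where 0% means no effect.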

Thyrotropin receptor (Homo sapiens), sequence (P16473 whole entry, looked up): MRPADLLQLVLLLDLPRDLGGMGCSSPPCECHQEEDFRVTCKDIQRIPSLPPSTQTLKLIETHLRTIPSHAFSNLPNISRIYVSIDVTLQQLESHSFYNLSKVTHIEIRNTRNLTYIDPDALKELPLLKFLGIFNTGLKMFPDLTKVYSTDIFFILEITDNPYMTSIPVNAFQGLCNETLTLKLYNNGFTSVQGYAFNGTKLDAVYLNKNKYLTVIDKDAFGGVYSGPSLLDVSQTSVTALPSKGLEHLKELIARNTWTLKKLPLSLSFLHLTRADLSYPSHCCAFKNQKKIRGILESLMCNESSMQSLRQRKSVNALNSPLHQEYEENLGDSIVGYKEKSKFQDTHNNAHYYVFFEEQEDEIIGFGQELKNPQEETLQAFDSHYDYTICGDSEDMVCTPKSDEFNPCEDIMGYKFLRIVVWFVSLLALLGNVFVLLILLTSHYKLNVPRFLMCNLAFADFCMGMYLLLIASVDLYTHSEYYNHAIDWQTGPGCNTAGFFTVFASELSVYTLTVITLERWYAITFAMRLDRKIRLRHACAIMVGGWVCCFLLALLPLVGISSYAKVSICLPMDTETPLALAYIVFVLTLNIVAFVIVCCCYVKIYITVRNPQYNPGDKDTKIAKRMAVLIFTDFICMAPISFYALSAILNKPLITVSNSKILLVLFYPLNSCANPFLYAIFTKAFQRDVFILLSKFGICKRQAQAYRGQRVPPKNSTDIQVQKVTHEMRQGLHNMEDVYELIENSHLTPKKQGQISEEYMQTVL

SMILES | Potency | activation
COc1ccc(C2Cc3ccccc3C(=O)N2Cc2ccccc2)cc1COc1ccc(NC(C)=O)cc1 (stereo not given) | 10 µM (active) | 
COc1ccc(C2NC(=O)c3ccccc3N2)cc1COc1ccc(NC(C)=O)cc1 (stereo not given) |  | 21.9% (inactive)
COc1cc(C2Nc3ccccc3C(=O)N2c2ccccc2OC)ccc1O (stereo not given) |  | 1.38% (inactive)
COc1ccc(-c2nc3ccccc3c(=O)n2Cc2ccco2)cc1COc1ccc(NC(C)=O)cc1 | 17.8 µM (active) | 
CN1C(=O)N(C)C2(c3ccccc3)Nn3c(s/c(=C/c4ccco4)c3=O)=NC12c1ccccc1 (stereo not given) |  | 0.345% [at 0.00035 µM] (inactive)
Cc1onc(-c2ccccc2Cl)c1C(=O)Nc1ccc(-n2nncc2-c2ccco2)cc1 |  | 0.344% [at 0.00035 µM] (inactive)
COc1ccc(C2Nc3ccccc3C(=O)N2Cc2ccccc2)cc1COc1ccc(C(N)=O)cc1 (stereo not given) |  | 17.6% (inactive)
COc1ccc(CN(Cc2ccccc2)C(=O)c2ccccc2O)cc1 |  | 27% (inactive)
O=C(c1ccc(Br)o1)N(Cc1ccccc1)c1ccccn1 |  | 0.801% [at 0.00035 µM] (inactive)
O=c1c2ccccc2nc(-c2ccccc2O)n1Cc1ccccc1 |  | 4.17% (inactive)
O=C(Nc1ccccn1)NC12CC3CC(CC(C3)C1)C2 |  | 0.487% [at 0.00035 µM] (inactive)
Cc1cc(-n2c(C)cc(C(=O)CSc3nnnn3-c3ccc(Cl)cc3)c2C)no1 |  | 1.18% [at 0.00035 µM] (inactive)
CCCCN1C(=O)c2ccccc2NC1c1ccc(OC)c(COc2ccc(NC(C)=O)cc2)c1 (stereo not given) | 20 µM (active) | 
O=C1CC(c2ccco2)CC2=C1C(c1cccnc1)n1nc(C(F)(F)F)nc1N2 (stereo not given) |  | 8.86% (inactive)
COC(=O)CNC(=O)C12CC3(C)CC(C)(CC(C)(C3)C1)C2 |  | 0.274% [at 0.00035 µM] (inactive)
COc1ccc(C2Nc3ccccc3C(=O)N2Cc2cccc(-c3ccccc3)c2)cc1COc1ccc(NC(C)=O)cc1 (stereo not given) | 2.24 µM (active) | 
CCCS(=O)(=O)N1CCN(C(=O)c2ccc(-c3ccccc3)cc2)CC1 |  | 0.323% [at 0.00035 µM] (inactive)
COc1cc(C2Nc3ccccc3C(=O)N2Cc2ccccc2)ccc1OCc1ccc(NC(C)=O)cc1 (stereo not given) |  | 8.19% (inactive)
CC1(C)c2ccccc2N2CCC(=O)NC21/C=C/c1ccco1 (stereo not given) |  | 0.369% [at 0.00035 µM] (inactive)
COC(=O)C1=C(C)OC(N)=C(C#N)C1C1CCCCC1 (stereo not given) |  | -0.764% [at 0.00035 µM] (inactive)

SMILES | Potency | activation
COc1ccc(C2Oc3ccccc3C(=O)N2Cc2ccccc2)cc1COc1ccc(NC(C)=O)cc1 (stereo not given) | 12.6 µM (active) | 
CC(C)Oc1ccccc1C1Nc2ccccc2C(=O)N1c1ccc2c(c1)OCCO2 (stereo not given) |  | 2.9% (inactive)
COc1ccc(CN(Cc2ccccc2)C(=O)C2CC2)cc1COc1ccc(NC(C)=O)cc1 | 15.8 µM (active) | 
COc1ccc(C2Nc3ccccc3C(=O)N2Cc2ccccc2)cc1COc1ccc([N+](=O)[O-])c(C)c1 (stereo not given) |  | 1.38% (inactive)
COc1ccc(C2=Nn3c(nnc3-c3ccccc3OC)SC2)cc1OC |  | 7.27% (inactive)
COc1ccc(-c2nc3ccc(NC(C)=O)cc3c(=O)n2Cc2ccccc2)cc1COc1ccc(NC(C)=O)cc1 |  | 19.5% (inactive)
CCCN1C(=O)c2ccccc2NC1c1cc(OC)c(OC)c(OC)c1 (stereo not given) |  | 1.24% (inactive)
O=C(c1cc(Br)ccc1O)N(Cc1ccco1)Cc1cccs1 |  | 6.91% (inactive)
COc1ccc(CN(Cc2ccccc2)C(=O)c2ccccc2N)cc1COc1ccc(NC(C)=O)cc1 | 25.1 µM (active) | 
O=C1c2ccccc2NC(c2ccc(F)cc2)N1Cc1ccco1 (stereo not given) |  | 1.15% (inactive)
COc1ccc(C2Nc3ccccc3C(=O)N2Cc2ccccc2Cl)cc1COc1ccc(NC(C)=O)cc1 (stereo not given) |  | 10.2% (inactive)
O=C1c2ccccc2NC(c2ccccc2O)N1Cc1ccccc1 (stereo not given) |  | 3.61% (inactive)
N#Cc1ccc(C(=O)N(Cc2ccco2)Cc2cccs2)cc1 |  | 4.24% (inactive)
CCSCCOC(=O)C1=C(C)N(C)C(=O)NC1c1cc(OC)ccc1OC (stereo not given) |  | 1.56% [at 0.00035 µM] (inactive)
O=C1c2ccccc2NC(c2ccccc2)N1c1ccc(O)cc1 (stereo not given) |  | 1.31% (inactive)
CCn1c(=O)c(C(=O)CN2CCCc3ccccc32)c(N)n(Cc2ccccc2)c1=O |  | 0.971% (inactive)
COc1ccc(C2Nc3ccccc3C(=O)N2c2ccccc2F)cc1COc1ccc(NC(C)=O)cc1 (stereo not given) |  | 11.4% (inactive)
CCN(CC)CCN1C(=O)c2ccccc2NC1c1ccccc1F (stereo not given) |  | 1.17% (inactive)
O=C1c2ccccc2NC(c2ccc3c(c2)OCCO3)N1c1ccc2c(c1)OCCO2 (stereo not given) |  | 2.01% (inactive)
COc1cc(C2Nc3ccccc3C(=O)N2c2ccc3c(c2)OCCO3)ccc1OCC(C)C (stereo not given) |  | 1% (inactive)
